{"source": "PubChem BioAssay (Tox21)", "key": {"[1]": {"assay": "qHTS assay for small molecule agonists of the p53 signaling pathway (AID 651631); further: nearly all actives have a fitted effect of over 15% in size; further: potency means the concentration at half of the fitted maximal effect", "procedure,_shortened": "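Beta-lactamase reporter activity under p53 response elements was quantified in HCT-116 cells by FRET fluorescence, following 16 h incubation with test compounds at 37 °C and 2 h substrate development at room temperature.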"}, "[2]": {"assay": "qHTS assay to identify small molecule antagonists of the estrogen receptor alpha (ER-alpha) signaling pathway using the BG1 cell line (AID 743080); further: series mostly up to about 70 µM; nearly all actives have a fitted effect of over 25% in size", "procedure,_shortened": "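Readout is ONE-Glo luminescence, taken 30 min at room temperature after reagent addition, preceded by a CellTiter-Fluor viability read; BG1-Luc-4E2 cells had received compound and 17beta-estradiol for 21.5 h at 37 C.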"}, "[3]": {"biological_target": "Glucocorticoid receptor (Homo sapiens) (UniProt P04150)", "sequence (P04150 whole entry, looked up)": "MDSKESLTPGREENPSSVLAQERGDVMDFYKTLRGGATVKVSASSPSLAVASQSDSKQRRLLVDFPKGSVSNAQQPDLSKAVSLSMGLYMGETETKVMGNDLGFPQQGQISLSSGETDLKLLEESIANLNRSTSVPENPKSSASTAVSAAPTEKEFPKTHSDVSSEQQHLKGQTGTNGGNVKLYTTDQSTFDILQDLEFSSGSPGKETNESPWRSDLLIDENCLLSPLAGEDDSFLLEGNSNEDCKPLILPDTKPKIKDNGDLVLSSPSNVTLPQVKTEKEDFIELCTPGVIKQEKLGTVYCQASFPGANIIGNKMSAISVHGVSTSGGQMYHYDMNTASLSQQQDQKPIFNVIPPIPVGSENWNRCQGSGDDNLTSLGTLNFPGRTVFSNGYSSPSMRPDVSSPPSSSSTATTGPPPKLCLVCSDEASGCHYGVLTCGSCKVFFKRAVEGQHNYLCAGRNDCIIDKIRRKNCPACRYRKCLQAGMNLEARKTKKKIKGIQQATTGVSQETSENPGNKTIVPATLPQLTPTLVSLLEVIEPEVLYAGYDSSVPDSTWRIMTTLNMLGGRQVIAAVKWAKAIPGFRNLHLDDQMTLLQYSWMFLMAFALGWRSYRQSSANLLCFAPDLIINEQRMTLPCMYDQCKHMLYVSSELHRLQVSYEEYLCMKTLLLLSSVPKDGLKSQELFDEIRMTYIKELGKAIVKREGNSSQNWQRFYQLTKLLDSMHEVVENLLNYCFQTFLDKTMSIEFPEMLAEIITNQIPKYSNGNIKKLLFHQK", "assay": "qHTS assay to identify small molecule agonists of the glucocorticoid receptor (GR) signaling pathway (AID 720691; active means well fitted activation curve with a large enough effect in the signal ratio in the repeat runs, not every such curve was filed as active; the % refers to the signal ratio)", "procedure,_shortened": "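A HeLa cervical cancer line expressing GR and a glucocorticoid response element-driven beta-lactamase gene is treated with compounds for 18 h; LiveBLAzer B/G FRET substrate is then applied and fluorescence read.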"}, "[4]": {"biological_target": "Glucocorticoid receptor (Homo sapiens) (UniProt P04150)", "assay": "qHTS assay to identify small molecule antagonists of the glucocorticoid receptor (GR) signaling pathway (AID 720692; active means well fitted inhibition curve with a large enough effect in the signal ratio in the repeat runs, not every such curve was filed as active; the % refers to the signal ratio)", "procedure,_shortened": "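GRE-bla HeLa line, dex-stimulated (5 nM final). Compound exposure 18 h, 37 C. Beta-lactamase FRET read after 2 h RT substrate.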"}, "[5]": {"assay": "qHTS assay to identify small molecule antagonists of the estrogen receptor alpha (ER-alpha) signaling pathway using the BG1 cell line in the presence of 0.1 nM 17-beta-estradiol - cell viability counter screen (AID 1259241; active means well fitted curve in the direction sought with a large enough effect in the repeat runs; an effect the other way counts as inactive or inconclusive; further: nearly all actives have a fitted effect of over 40% in size)", "procedure,_shortened": "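In this screen, hormone-deprived VM7Luc4E2 cells were seeded at 4,000 per well, dosed with compound and 0.1 nM estradiol final, and incubated 22 hr at 37C and 5% CO2; fluorogenic live-cell protease signal reported viability.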"}, "[6]": {"assay": "qHTS assay to identify small molecule antagonists of the androgen receptor (AR) signaling pathway using the MDA cell line in the presence of 0.5 nM R1881 - cell viability counter screen (AID 1259242; active means well fitted curve in the direction sought with a large enough effect in the repeat runs; an effect the other way counts as inactive or inconclusive; further: nearly all actives have a fitted effect of over 45% in size)", "procedure,_shortened": "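Human breast carcinoma MDA-kb2 cells, cultured without CO2, receive compounds alongside 0.5 nM (final) R1881 agonist. After 16 hr at 37C, viability is taken as live-cell protease signal.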"}, "[7]": {"biological_target": "Acetylcholinesterase (Homo sapiens) (UniProt P22303)", "sequence (P22303 whole entry, looked up)": "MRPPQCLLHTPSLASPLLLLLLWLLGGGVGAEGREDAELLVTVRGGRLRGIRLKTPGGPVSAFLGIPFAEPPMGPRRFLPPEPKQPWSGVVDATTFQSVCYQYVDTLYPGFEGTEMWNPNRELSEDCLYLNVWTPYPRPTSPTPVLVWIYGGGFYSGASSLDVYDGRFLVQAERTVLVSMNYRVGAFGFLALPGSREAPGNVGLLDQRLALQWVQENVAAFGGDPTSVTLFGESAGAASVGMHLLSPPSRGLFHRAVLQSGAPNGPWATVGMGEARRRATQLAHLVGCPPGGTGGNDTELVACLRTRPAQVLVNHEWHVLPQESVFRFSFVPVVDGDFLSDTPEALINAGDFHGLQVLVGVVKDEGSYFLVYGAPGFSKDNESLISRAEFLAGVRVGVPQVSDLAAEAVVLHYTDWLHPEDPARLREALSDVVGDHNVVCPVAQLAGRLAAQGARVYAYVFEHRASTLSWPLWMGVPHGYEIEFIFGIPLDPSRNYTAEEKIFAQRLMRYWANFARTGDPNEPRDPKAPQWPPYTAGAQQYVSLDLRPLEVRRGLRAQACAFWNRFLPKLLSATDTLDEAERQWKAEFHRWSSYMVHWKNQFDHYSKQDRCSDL", "assay": "Acetylcholinesterase (AChE) small molecule antagonists: colormetric cell-based qHTS assay (AID 1347395); further: nearly all actives have a fitted effect of over 30% in size", "procedure,_shortened": "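After overnight attachment at 37 C, SH-SY5Y cells get 30 min compound exposure; detection cocktail (acetylthiocholine, DTNB) then incubates 90 min at 37 C, and absorbance reflects AChE-generated thiocholine.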"}, "[8]": {"biological_target": "Acetylcholinesterase (Homo sapiens) (UniProt P22303)", "assay": "Acetylcholinesterase (AChE) small molecule antagonists: enzyme-based qHTS assay (AID 1347397); further: nearly all actives have a fitted effect of over 55% in size", "details": "Potency: AChE enzyme activity inhibition; outcome: AChE enzyme activity inhibition", "procedure,_shortened": "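In this quantitative HTS, compounds from the Tox21 10K collection were preincubated 30 min at ambient temperature with recombinant human AChE dispensed at 50 mU/mL. Hydrolysis of acetylthiocholine was then followed for 10 min by DTNB colour development.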"}, "[9]": {"biological_target": "Acetylcholinesterase (Homo sapiens) (UniProt P22303)", "assay": "Acetylcholinesterase (AChE) small molecule antagonists: fluorescence cell-based qHTS assay (AID 1347398); further: nearly all actives have a fitted effect of over 50% in size", "details": "Potency: AChE activity; outcome: AChE activity", "procedure,_shortened": "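Cells (SH-SY5Y) attached overnight, were dosed with compound or DMSO vehicle for 30 min at 37 C, and then incubated 40 min at room temperature with acetylthiocholine and Thiolite Green; green fluorescence indexed AChE activity.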"}, "[10]": {"biological_target": "Acetylcholinesterase (Homo sapiens) (UniProt P22303)", "assay": "Acetylcholinesterase (AChE) small molecule antagonists: enzyme-based qHTS assay with human liver microsomes (AID 1347399); further: nearly all actives have a fitted effect of over 60% in size", "details": "Potency: qHTS inhibition; outcome: qHTS inhibition", "procedure,_shortened": "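Recombinant human AChE (50 mU/mL in the enzyme mix) and human liver microsomes (0.25 mg/mL final) were preincubated with compound and NADPH (0.25 mg/mL final) for 30 min at 37 C. Acetylthiocholine/DTNB was then added; thiocholine was read colorimetrically after 10 min at room temperature.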"}, "[11]": {"biological_target": "Androgen receptor (Homo sapiens) (UniProt P10275)", "sequence (P10275 whole entry, looked up)": "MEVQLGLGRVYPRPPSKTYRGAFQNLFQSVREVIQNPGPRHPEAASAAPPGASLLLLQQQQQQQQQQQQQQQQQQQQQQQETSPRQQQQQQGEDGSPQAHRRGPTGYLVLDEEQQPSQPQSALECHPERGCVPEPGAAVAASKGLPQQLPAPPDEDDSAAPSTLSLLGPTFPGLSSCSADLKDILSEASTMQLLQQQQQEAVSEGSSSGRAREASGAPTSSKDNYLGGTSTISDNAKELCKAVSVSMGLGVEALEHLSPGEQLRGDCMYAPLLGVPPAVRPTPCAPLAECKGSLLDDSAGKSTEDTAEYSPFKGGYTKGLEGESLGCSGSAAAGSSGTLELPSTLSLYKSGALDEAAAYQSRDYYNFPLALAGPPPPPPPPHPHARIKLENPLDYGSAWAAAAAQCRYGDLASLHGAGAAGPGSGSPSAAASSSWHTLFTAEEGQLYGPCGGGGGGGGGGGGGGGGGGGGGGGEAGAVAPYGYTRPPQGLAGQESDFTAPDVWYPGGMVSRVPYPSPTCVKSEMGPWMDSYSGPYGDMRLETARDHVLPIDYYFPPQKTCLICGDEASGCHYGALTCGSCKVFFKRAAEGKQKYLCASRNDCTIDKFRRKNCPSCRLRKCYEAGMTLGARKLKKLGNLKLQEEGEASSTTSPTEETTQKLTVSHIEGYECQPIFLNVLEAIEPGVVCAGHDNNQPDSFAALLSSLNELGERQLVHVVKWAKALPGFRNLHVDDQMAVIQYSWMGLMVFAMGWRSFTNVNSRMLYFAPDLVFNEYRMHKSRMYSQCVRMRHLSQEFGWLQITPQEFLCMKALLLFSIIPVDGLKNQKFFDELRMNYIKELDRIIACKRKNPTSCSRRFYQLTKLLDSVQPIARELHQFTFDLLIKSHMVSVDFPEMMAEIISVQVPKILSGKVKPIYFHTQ", "assay": "qHTS assay to identify small molecule agonists of the androgen receptor (AR) signaling pathway using the MDA cell line (AID 743040; active means well fitted curve in the direction sought with a large enough effect in the repeat runs; an effect the other way counts as inactive or inconclusive; further: nearly all actives have a fitted effect of over 20% in size)", "procedure,_shortened": "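Testing was done with the MDA-kb2 AR-luc line, a human breast carcinoma stably transfected with MMTV-luciferase containing AR and GR response elements. Cells were exposed 16 h at 37C before ONE-Glo luminescence detection.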"}, "[12]": {"biological_target": "Androgen receptor (Homo sapiens) (UniProt P10275)", "assay": "qHTS assay to identify small molecule antagonists of the androgen receptor (AR) signaling pathway using the MDA cell line (AID 743042; active means well fitted curve in the direction sought with a large enough effect in the repeat runs; an effect the other way counts as inactive or inconclusive; further: nearly all actives have a fitted effect of over 55% in size; further: potency means the concentration at half of the fitted maximal effect)", "procedure,_shortened": "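MDA-kb2 breast carcinoma cells carrying MMTV-luciferase (AR/GR responsive) were co-treated with compounds and the agonist R1881 for 16 h at 37C. Inhibition read as ONE-Glo luminescence; CellTiter-Fluor fluorescence measured in parallel for cytotoxicity.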"}, "[13]": {"biological_target": "Androgen receptor (Homo sapiens) (UniProt P10275)", "assay": "qHTS assay to identify small molecule agonists of the androgen receptor (AR) signaling pathway (AID 743036; active means well fitted activation curve with a large enough effect in the signal ratio in the repeat runs, with a control signal flat, not every such curve was filed as active; the % refers to the signal ratio)", "procedure,_shortened": "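Following a 4 h settling period, AR-UAS-bla HEK293 cells were dosed with compounds for 16 h at 37C. A 2 h room-temperature incubation with LiveBLAzer B/G FRET substrate preceded the fluorescence measurement.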"}}, "note": "Records with an inconclusive call do not appear. A call without a number means that no potency is given here. Activity calls are given as the source filed them. Unless noted, the call rests on the fitted dose curve.", "data": [{"smiles": "CC(=O)OO", "values": [{"measurement": "Potency", "setting": "[1]", "result": "inactive"}, {"measurement": "Potency", "setting": "[2]", "result": "inactive"}]}, {"smiles": "Cc1ccccc1-n1c(C)nc2ccccc2c1=O", "values": [{"measurement": "Potency", "setting": "[1]", "result": "inactive"}, {"measurement": "Potency", "setting": "[3]", "result": "inactive"}, {"measurement": "Potency", "setting": "[4]", "result": "inactive"}, {"measurement": "Potency", "setting": "[2]", "result": "inactive"}]}, {"smiles": "C=CCN(C1=NCCN1)c1c(Cl)cccc1Cl", "values": [{"measurement": "Potency", "setting": "[1]", "result": "inactive"}, {"measurement": "Potency", "setting": "[4]", "result": "inactive"}, {"measurement": "Potency", "setting": "[2]", "result": "inactive"}]}, {"smiles": "c1ccccc1", "values": [{"measurement": "Potency", "setting": "[3]", "result": "inactive"}, {"measurement": "Potency", "setting": "[4]", "result": "inactive"}, {"measurement": "Potency", "setting": "[2]", "result": "inactive"}, {"measurement": "Potency", "setting": "[5]", "result": "inactive"}, {"measurement": "Potency", "setting": "[6]", "result": "inactive"}, {"measurement": "Potency", "setting": "[7]", "result": "inactive"}, {"measurement": "Potency", "setting": "[8]", "result": "inactive"}, {"measurement": "Potency", "setting": "[9]", "result": "inactive"}, {"measurement": "Potency", "setting": "[10]", "result": "inactive"}]}, {"smiles": "CCC1(C)CC(=O)NC(=O)C1", "values": [{"measurement": "Potency", "setting": "[1]", "result": "inactive"}, {"measurement": "Potency", "setting": "[3]", "result": "inactive"}, {"measurement": "Potency", "setting": "[4]", "result": "inactive"}]}, {"smiles": "C[C@H]1CC[C@]2(NC1)O[C@H]1C[C@H]3[C@@H]4CC[C@H]5C[C@@H](O[C@@H]6O[C@H](CO)[C@H](O[C@@H]7O[C@H](CO)[C@@H](O)[C@H](O[C@@H]8OC[C@@H](O)[C@H](O)[C@H]8O)[C@H]7O[C@@H]7O[C@H](CO)[C@@H](O)[C@H](O)[C@H]7O)[C@H](O)[C@H]6O)CC[C@]5(C)[C@H]4CC[C@]3(C)[C@H]1[C@@H]2C", "values": [{"measurement": "Potency", "setting": "[11]", "result": "inactive"}, {"measurement": "Potency", "setting": "[12]", "result": "5.96 µM (active)"}]}, {"smiles": "CCC(C)(S(=O)(=O)CC)S(=O)(=O)CC", "values": [{"measurement": "Potency", "setting": "[1]", "result": "inactive"}, {"measurement": "Potency", "setting": "[2]", "result": "inactive"}]}, {"smiles": "CN(C)CCCCCCN(C)C", "values": [{"measurement": "Potency", "setting": "[3]", "result": "inactive"}, {"measurement": "Potency", "setting": "[4]", "result": "inactive"}, {"measurement": "Potency", "setting": "[5]", "result": "inactive"}, {"measurement": "Potency", "setting": "[6]", "result": "inactive"}]}, {"smiles": "CC(=O)Oc1ccc2c3c1O[C@H]1[C@@H](OC(C)=O)C=C[C@H]4[C@@H](C2)N(C)CC[C@@]341", "values": [{"measurement": "Potency", "setting": "[1]", "result": "inactive"}, {"measurement": "Potency", "setting": "[3]", "result": "inactive"}, {"measurement": "Potency", "setting": "[4]", "result": "inactive"}, {"measurement": "Potency", "setting": "[2]", "result": "inactive"}]}, {"smiles": "O=C(CCl)c1ccc(Oc2ccc(C(=O)CCl)cc2)cc1", "values": [{"measurement": "Potency", "setting": "[2]", "result": "inactive"}]}, {"smiles": "O=[N+]([O-])c1cc(I)c(O)c(I)c1", "values": [{"measurement": "Potency", "setting": "[1]", "result": "5.31 µM (active)"}, {"measurement": "Potency", "setting": "[3]", "result": "inactive"}, {"measurement": "Potency", "setting": "[11]", "result": "inactive"}, {"measurement": "Potency", "setting": "[12]", "result": "inactive"}]}, {"smiles": "CCNC(C)Cc1cccc(C(F)(F)F)c1", "note": "(centres undefined)", "values": [{"measurement": "Potency", "setting": "[4]", "result": "inactive"}, {"measurement": "Potency", "setting": "[2]", "result": "inactive"}]}, {"smiles": "COC1=CC=C2[C@H]3Cc4ccc(OC)c5c4[C@@]2(CCN3C)[C@H]1O5", "values": [{"measurement": "Potency", "setting": "[1]", "result": "inactive"}, {"measurement": "Potency", "setting": "[3]", "result": "inactive"}, {"measurement": "Potency", "setting": "[4]", "result": "inactive"}, {"measurement": "Potency", "setting": "[2]", "result": "inactive"}]}, {"smiles": "NCC(O)c1cccc(O)c1", "note": "(centres undefined)", "values": [{"measurement": "Potency", "setting": "[1]", "result": "inactive"}, {"measurement": "Potency", "setting": "[3]", "result": "inactive"}, {"measurement": "Potency", "setting": "[4]", "result": "inactive"}, {"measurement": "Potency", "setting": "[13]", "result": "inactive"}, {"measurement": "Potency", "setting": "[11]", "result": "inactive"}, {"measurement": "Potency", "setting": "[12]", "result": "inactive"}, {"measurement": "Potency", "setting": "[2]", "result": "inactive"}]}, {"smiles": "CC(Cc1ccccc1)NC=O", "note": "(centres undefined)", "values": [{"measurement": "Potency", "setting": "[1]", "result": "inactive"}]}, {"smiles": "CCC(=O)O[C@@](Cc1ccccc1)(c1ccccc1)[C@@H](C)CN(C)C", "values": [{"measurement": "Potency", "setting": "[1]", "result": "inactive"}]}, {"smiles": "CNC(C)C(O)c1ccc(O)cc1", "note": "(centres undefined)", "values": [{"measurement": "Potency", "setting": "[2]", "result": "inactive"}]}]}
